Source: PubChem BioAssay (Tox21)
Results filed as inconclusive are left out. Calls of active or inactive are those of the source. Unless noted, the call rests on the fitted dose curve.

How the values were obtained:
[1] = biological target: Gonadotropin-releasing hormone receptor (Homo sapiens) (UniProt P30968); assay: Human gonadotropin-releasing hormone receptor (GnRHR) small molecule agonists, calcium flux assay in GnRHR-HEK293 cells (AID 1920063); further: nearly all actives have a fitted effect of over 35% in size
Sequence of Gonadotropin-releasing hormone receptor (Homo sapiens) (P30968 whole entry, looked up): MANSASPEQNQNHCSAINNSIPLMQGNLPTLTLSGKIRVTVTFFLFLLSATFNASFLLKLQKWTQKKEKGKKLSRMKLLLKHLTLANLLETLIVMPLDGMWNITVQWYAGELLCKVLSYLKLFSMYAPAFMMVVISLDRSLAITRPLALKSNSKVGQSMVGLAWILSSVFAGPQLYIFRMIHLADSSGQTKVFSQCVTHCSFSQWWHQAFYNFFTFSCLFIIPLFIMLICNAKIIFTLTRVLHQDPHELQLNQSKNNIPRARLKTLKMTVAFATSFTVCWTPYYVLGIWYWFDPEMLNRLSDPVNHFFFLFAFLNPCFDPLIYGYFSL
In short: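 Intracellular calcium rise is the read-out: engineered human GnRHR HEK293 cells, dye-loaded, are exposed to DMSO-dissolved compounds and fluorescence at Ex/Em 480/540 is tracked for 3 min.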

[2] = biological target: KiSS-1 receptor (Homo sapiens) (UniProt Q969F8); assay: Human kisspeptin (KISS1R) small molecule agonists, calcium flux assay in KISS1R-HEK293 cells (AID 1920064; active means well fitted activation curve with a large enough effect in the repeat runs)
Sequence of KiSS-1 receptor (Homo sapiens) (Q969F8 whole entry, looked up): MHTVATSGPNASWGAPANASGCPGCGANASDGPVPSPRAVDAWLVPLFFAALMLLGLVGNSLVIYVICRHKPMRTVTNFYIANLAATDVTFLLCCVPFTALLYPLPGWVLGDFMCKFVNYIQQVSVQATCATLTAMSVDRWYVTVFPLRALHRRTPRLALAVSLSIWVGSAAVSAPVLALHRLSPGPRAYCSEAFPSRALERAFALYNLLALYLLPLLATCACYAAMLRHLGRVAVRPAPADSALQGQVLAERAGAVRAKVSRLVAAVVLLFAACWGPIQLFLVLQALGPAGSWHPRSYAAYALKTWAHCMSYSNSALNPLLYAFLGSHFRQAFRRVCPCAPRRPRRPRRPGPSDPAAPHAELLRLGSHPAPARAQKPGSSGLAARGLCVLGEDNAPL
In short: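 Concentration-response testing used 15 concentrations in triplicate on human KISS1R-expressing HEK293 cells. Calcium-dependent fluorescence (Ex/Em 480/540) was followed kinetically for 3 min after compound transfer.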

[3] = G protein-coupled receptor (GPCR) small molecule agonists, calcium flux assay: HEK293 wild type cell line counter screen (AID 1920065)
In short: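 Fluorescence intensity signals activation. After overnight (18 h) culture and a 1 h calcium dye load at 37 C, compounds are added by pin tool and the plate read at 480/540 nm for 3 min in 1 s steps.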

[4] = p53 small molecule agonists, cell-based qHTS assay with human liver microsomes (AID 1963577);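 further: p53 response element beta-lactamase reporter cells with liver microsomes plus NADPH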
In short: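 16 h, 37 C exposure of p53RE-bla cells to compounds with human liver microsomes and NADPH (0.5 mg/mL final each); detection via LiveBLAzer mixture, 2 h dark at room temperature.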

[5] = p53 small molecule agonists, cell-based qHTS assay with rat liver microsomes (AID 1963578)
In short: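 With rat liver microsomes and NADPH present (0.5 mg/mL final each), p53RE-bla cells are treated with compound for 16 h at 37 C. LiveBLAzer detection mixture is then applied for 2 h at room temperature in the dark.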

[6] = p53 small molecule agonists, cell-based qHTS assay with human liver microsomes: qHTS cell viability counter screen (AID 1963579); further: nearly all actives have a fitted effect of over 45% in size
In short: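 In this multiplexed counter screen, the reporter plates were subsequently treated with CellTiter-Glo so that cell viability, reflected by luminescence, could be recorded for p53RE-bla cells dosed 16 h with compounds under microsomal activation (HLM and NADPH).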

[7] = p53 small molecule agonists, cell-based qHTS assay with rat liver microsomes: qHTS cell viability counter screen (AID 1963580); further: nearly all actives have a fitted effect of over 45% in size
In short: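 Counter screen for cytotoxicity under metabolic activation: rat liver microsomes and NADPH, 0.5 mg/mL final each, added with compounds to p53RE-bla HCT-116 cells; 16 h at 37 C, then ATP luminescence read.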

[8] = p53 small molecule agonists, cell-based qHTS assay: qHTS cell viability counter screen (AID 1963581); further: nearly all actives have a fitted effect of over 45% in size
In short: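 Luminescence from CellTiter-Glo, reflecting ATP content, serves as the cytotoxicity measure; it is taken after the 2 h reporter substrate step in HCT-116 p53RE-bla cells dosed for 16 h at 37 C.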

[9] = p53 small molecule agonists, cell-based qHTS assay (AID 1963582; active means well fitted activation curve with a large enough effect in the signal ratio in the repeat runs, not every such curve was filed as active; the % refers to the signal ratio)
In short: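 After plating, p53RE-bla cells sat 5 h in the incubator; compounds or DMSO vehicle were pinned in; a 16 h incubation at 37 C followed; FRET substrate was added and, 2 h later at RT, fluorescence was measured.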

[10] = biological target: 5-hydroxytryptamine receptor 2A (Homo sapiens) (UniProt P28223); assay: 5-hydroxytryptamine receptor 2A (HTR2A) small molecule agonists, cell-based qHTS assay (AID 1963587); further: nearly all actives have a fitted effect of over 30% in size
Sequence of 5-hydroxytryptamine receptor 2A (Homo sapiens) (P28223 whole entry, looked up): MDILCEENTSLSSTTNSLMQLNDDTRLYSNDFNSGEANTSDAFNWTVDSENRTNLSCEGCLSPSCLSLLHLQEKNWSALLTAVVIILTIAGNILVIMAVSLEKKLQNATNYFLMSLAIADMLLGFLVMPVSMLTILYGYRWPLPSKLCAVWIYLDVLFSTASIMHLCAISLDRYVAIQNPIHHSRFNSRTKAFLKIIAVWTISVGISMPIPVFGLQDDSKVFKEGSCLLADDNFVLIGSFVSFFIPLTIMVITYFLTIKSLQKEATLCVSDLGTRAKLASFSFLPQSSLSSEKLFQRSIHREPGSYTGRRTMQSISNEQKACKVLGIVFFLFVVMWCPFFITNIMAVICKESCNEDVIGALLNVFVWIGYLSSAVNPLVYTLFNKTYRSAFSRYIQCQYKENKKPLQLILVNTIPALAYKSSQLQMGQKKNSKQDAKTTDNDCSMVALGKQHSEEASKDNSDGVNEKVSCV
In short: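 HTR2A-CHO cells, plated 18 h at 37 C/5% CO2, dye-loaded 1 h at 37 C; compounds in DMSO added by pin tool (agonist mode). Intracellular calcium flux read as kinetic fluorescence on FDSS over 2 min at 1 s intervals.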

[11] = biological target: Muscarinic acetylcholine receptor M1 (Homo sapiens) (UniProt P11229); assay: Cholinergic receptor muscarinic 1 (CHRM1) small molecule antagonists, cell-based qHTS assay (AID 1963588); further: nearly all actives have a fitted effect of over 40% in size
Sequence of Muscarinic acetylcholine receptor M1 (Homo sapiens) (P11229 whole entry, looked up): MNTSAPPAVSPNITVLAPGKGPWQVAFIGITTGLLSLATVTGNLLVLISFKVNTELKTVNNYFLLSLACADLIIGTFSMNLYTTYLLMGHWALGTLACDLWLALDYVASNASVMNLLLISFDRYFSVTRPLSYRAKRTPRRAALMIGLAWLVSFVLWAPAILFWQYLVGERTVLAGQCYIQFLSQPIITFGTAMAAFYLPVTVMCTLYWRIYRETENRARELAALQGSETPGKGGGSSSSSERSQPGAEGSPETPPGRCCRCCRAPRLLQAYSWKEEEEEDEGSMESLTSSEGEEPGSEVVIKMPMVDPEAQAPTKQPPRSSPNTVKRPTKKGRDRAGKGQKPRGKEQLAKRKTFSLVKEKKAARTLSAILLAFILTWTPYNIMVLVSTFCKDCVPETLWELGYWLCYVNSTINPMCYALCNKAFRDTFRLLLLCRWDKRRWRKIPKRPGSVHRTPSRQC
In short: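 Compounds were tested at 15 concentrations in three independent runs. Dye-loaded CHRM1-CHO cells were exposed 5 min at room temperature before stimulation by acetylcholine added at 50nM. Intracellular calcium was read kinetically on FDSS for 3 min.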

[12] = biological target: Muscarinic acetylcholine receptor M1 (Homo sapiens) (UniProt P11229); assay: Cholinergic receptor muscarinic 1 (CHRM1) small molecule agonists, cell-based qHTS assay (AID 1963589); further: nearly all actives have a fitted effect of over 35% in size
In short: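 Fluorescent calcium dye reports M1 activation in stably transfected CHO cells. Compounds, 15 concentrations, added after 1 h dye loading at 37 C; kinetic reading at 1 sec intervals.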

[13] = cAMP Responsive Elements (CRE) small molecule agonists, cell-based qHTS assay (AID 1963590)
In short: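 Compound exposure lasted 3 h at 37 C/5% CO2 in CRE-bla HEK 293T cells grown in assay medium with 10% dialyzed FBS and 25 mM HEPES. Reporter signal came from LiveBLAzer B/G FRET substrate, 2 h, room temperature.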

[14] = cAMP Responsive Elements (CRE) small molecule antagonists, cell-based qHTS assay (AID 1963591; active means well fitted inhibition curve with a large enough effect in the signal ratio in the repeat runs, not every such curve was filed as active; the % refers to the signal ratio)
In short: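 Stimulation used NKH477 at a final 0.25 uM for 3 h in compound-treated CRE-bla HEK293T cells, seeded 18 h beforehand. Reporter activity was measured with LiveBLAzer B/G FRET substrate after 2 h at room temperature.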

[15] = biological target: Beta-2 adrenergic receptor (Homo sapiens) (UniProt P07550); assay: Adrenergic beta2 receptor (ADRB2) small molecule antagonists, cell-based qHTS assay (AID 1963592); further: series mostly up to about 92 µM; nearly all actives have a fitted effect of over 50% in size
Sequence of Beta-2 adrenergic receptor (Homo sapiens) (P07550 whole entry, looked up): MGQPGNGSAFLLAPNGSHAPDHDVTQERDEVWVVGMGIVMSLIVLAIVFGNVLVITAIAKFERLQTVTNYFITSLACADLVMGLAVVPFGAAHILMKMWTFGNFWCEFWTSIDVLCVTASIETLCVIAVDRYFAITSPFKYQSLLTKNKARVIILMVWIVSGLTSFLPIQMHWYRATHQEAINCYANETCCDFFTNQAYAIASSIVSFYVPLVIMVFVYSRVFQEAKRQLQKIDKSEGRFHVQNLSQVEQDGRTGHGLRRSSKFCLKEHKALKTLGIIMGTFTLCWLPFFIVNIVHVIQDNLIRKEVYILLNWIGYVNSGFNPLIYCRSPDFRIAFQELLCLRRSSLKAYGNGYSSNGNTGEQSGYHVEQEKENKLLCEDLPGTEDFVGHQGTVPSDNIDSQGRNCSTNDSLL
In short: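 Assay format: CHO-ADRB2 cells, 18-20hr seeding at 37C/5% CO2, then compound plus 1nM isoproterenol agonist mix for 0.5hr RT. Homogeneous time-resolved fluorescence cAMP detection after 1hr, expressed as 665/615 nm ratio.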

[16] = biological target: D(2) dopamine receptor (Homo sapiens) (UniProt P14416); assay: Dopamine D2 receptor (DRD2) small molecule antagonists, cell-based qHTS assay (AID 1963595; active means well fitted inhibition curve with a large enough effect in the signal ratio in the repeat runs, with a control signal flat; the % refers to the signal ratio; further: potency means the concentration at half of the fitted maximal effect)
Sequence of D(2) dopamine receptor (Homo sapiens) (P14416 whole entry, looked up): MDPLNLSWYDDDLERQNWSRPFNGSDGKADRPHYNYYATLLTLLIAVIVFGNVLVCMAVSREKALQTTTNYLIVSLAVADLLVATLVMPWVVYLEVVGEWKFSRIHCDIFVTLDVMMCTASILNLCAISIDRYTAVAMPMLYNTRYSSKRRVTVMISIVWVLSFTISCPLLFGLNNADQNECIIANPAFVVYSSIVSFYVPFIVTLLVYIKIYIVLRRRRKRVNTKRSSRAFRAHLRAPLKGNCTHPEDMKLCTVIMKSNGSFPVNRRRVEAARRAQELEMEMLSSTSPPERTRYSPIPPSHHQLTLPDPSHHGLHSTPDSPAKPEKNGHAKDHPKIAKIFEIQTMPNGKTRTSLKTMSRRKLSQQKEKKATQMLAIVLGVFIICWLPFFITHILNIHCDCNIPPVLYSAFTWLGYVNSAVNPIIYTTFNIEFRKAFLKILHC
In short: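 HEK293 cells stably expressing DRD2 were preincubated with 0.1 mM Ro20-1724, then with compound for 10 min at room temperature. Cells were stimulated with 200 nM NKH477 plus 12 nM quinpirole for 30 min, and cAMP was read by HTRF.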

[17] = biological target: Beta-2 adrenergic receptor (Homo sapiens) (UniProt P07550); assay: Adrenergic beta2 receptor (ADRB2) small molecule agonists, cell-based qHTS assay (AID 1963593);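 further: CHO cells stably overexpressing human ADRB2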
In short: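 CHO cells stably over-expressing ADRB2 were plated overnight at 37C, then dosed with compounds plus a stimulation mix containing 100uM IBMX and 25uM Ro-20-1724 for 0.5hr at room temperature. cAMP was measured by HTRF competition, 1hr.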

[18] = biological target: D(2) dopamine receptor (Homo sapiens) (UniProt P14416); assay: Dopamine D2 receptor (DRD2) small molecule agonists, cell-based qHTS assay (AID 1963594); further: nearly all actives have a fitted effect of over 35% in size
In short: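 HEK293 cells stably expressing DRD2 were cultured 24 h at 37 C, then given Ro20-1724 (0.1 mM final) and compounds for 10 min at room temperature. NKH477 (200nM) was then added for 30 min. cAMP was read by HTRF.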

[19] = biological target: 5-hydroxytryptamine receptor 2A (Homo sapiens) (UniProt P28223); assay: 5-hydroxytryptamine receptor 2A (HTR2A) small molecule antagonists, cell-based qHTS assay (AID 1963586); further: nearly all actives have a fitted effect of over 45% in size
In short: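 CHO cells stably expressing human HTR2A were plated for 18 h at 37 C, then loaded with calcium dye for 1 h. Compounds were preincubated 5 min at room temperature before DOI (4 nM solution) was added. Kinetic fluorescence was read for 3 min.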

[20] = Nuclear factor erythroid 2-related factor 2/antioxidant responsive element (Nrf2/ARE) small molecule agonists: luciferase reporter gene qHTS assay in human keratinocytes (AID 1919969); further: nearly all actives have a fitted effect of over 35% in size; further: potency means the concentration at half of the fitted maximal effect

Measured: Potency

CC(=O)N[C@@H](CCC(N)=O)C(=O)O
not listed: [17] | [18] | [19] | [20]
inactive: all other assays above

CCc1ccc(C(=O)C(C)CN2CCCCC2)cc1 (stereo unspecified)
not listed: [3] | [10] | [11] | [12] | [14] | [16] | [19] | [20]
inactive: all other assays above

O=C1[C@H]2CCCC[C@H]2C(=O)N1CCCCN1CCN(c2nsc3ccccc23)CC1
active: [16] 0.0027 µM
not listed: [5] | [11] | [13] | [14] | [17] | [19] | [20]
inactive: all other assays above

CCNC(=O)NCCCOc1cccc(CN2CCCCC2)c1
not listed: [2] | [7] | [8] | [15] | [20]
inactive: all other assays above

CCCCC(CC)C(=O)OC(C)C (stereo unspecified)
not listed: [4] | [12] | [17] | [20]
inactive: all other assays above

CCNC(=O)C(C)OC(=O)Nc1ccccc1 (stereo unspecified)
not listed: [1] | [15] | [17]
inactive: all other assays above

CCN(CC)C(=O)N(CC)CC
not listed: [1] | [13] | [16] | [17] | [18]
inactive: all other assays above

CN1CCN(C2=Nc3ccccc3Oc3ccc(Cl)cc32)CC1
inactive: [1] | [2] | [4] | [5] | [6] | [7] | [9] | [10] | [11] | [12] | [18]

CC1CCCCC1
not listed: [1] | [7] | [8] | [10] | [12] | [17]
inactive: all other assays above

C=CC(=O)OCCOCC(CC)(COCCOC(=O)C=C)COCCOC(=O)C=C
active: [20] 12.7 µM
inactive: [1] | [3] | [4] | [5] | [7] | [19] | [10] | [12] | [15] | [16]

CC(=O)Oc1cc(C(C)C)c(OCCN(C)C)cc1C
not listed: [6] | [8] | [9] | [17] | [18] | [20]
inactive: all other assays above

COc1ccc(/C(C)=C/C(=O)O)c(OC)c1
not listed: [1] | [8] | [14] | [17]
inactive: all other assays above

C=C1CC[C@H](O)C/C1=C\C=C1/CCC[C@]2(C)[C@@H]([C@H](C)CCCC(C)C)CC[C@@H]12
active: [20] 21.5 µM
not listed: [1] | [9] | [10] | [11] | [12] | [13] | [19]
inactive: all other assays above

CC(C=O)Cc1ccc(C(C)C)cc1 (stereo unspecified)
not listed: [2] | [7] | [17]
inactive: all other assays above

C=C[C@@H](C)CCC=C(C)C
not listed: [1] | [3] | [12] | [14] | [15] | [16] | [17]
inactive: all other assays above

OCC(O)c1ccccc1 (stereo unspecified)
not listed: [1] | [17]
inactive: all other assays above

CCCCCCCCCC(=O)N(C)C
active: [20] 43.9 µM
not listed: [1] | [4] | [10] | [12] | [17]
inactive: all other assays above
